{"source": "patent US20120264815", "about": "“REVERSIBLE PLATELET INHIBITION” (DUKE UNIVERSITY, published 2012)", "data": [{"molecular_target": "von Willebrand factor (VWF) (Homo sapiens, UniProt P04275 P04275:764-2813)", "assay": "filter; binding decreased", "conditions": "tags: Haematologic Technologies Inc. (factor VIII free); label: 5'-32P; ssRNA; 2'-F pyrimidines", "description": "Dissociation constants (Kd) of each truncate were determined using double-filter nitrocellulose filter binding assays (Pergolizzi et al, Blood 108:862-869 (2006)). All binding studies were performed in binding buffer F (20 mM HEPES, pH 7.4, 150 mM NaCl, 2 mM CaCl₂, and 0.1% BSA) at 37° C. Human purified VWF (with factor VIII and factor VIII free) was purchased from Haematologic Technologies Inc. (Essex Junction, VT) and used in the double-filter nitrocellulose filter binding assay to determine the Kd of individual clones. Briefly, RNA was dephosphorylated using bacterial alkaline phosphatase (Gibco BRL, Gaithberg, Md.) and end-labeled at the 5′ end with T4 polynucleotide kinase (New England Biolabs, Beverly, Mass.) and [γ³²P] ATP (Amersham Pharmacia Biotech, Piscataway, N.J.). Direct binding was performed by incubating ³²P—RNA with VWF in physiological buffer+1 mg/ml BSA at 37° C. for 5 min. The fraction of the nucleic acid-protein complex which bound to the nitrocellulose membrane was quantified with a phosphoimager (Molecular Dynamics, Sunnyvale, Calif.).", "units": {"binding signal": "% Bmax"}, "values": [{"sequence": "GGGAGGACGAUGCGGUGGACGAACUGCCCUCAGCUACUUUCAUGUUGCUGACGCACAGACGACUCG", "binding signal": 28}, {"sequence": "GGGAGGACGAUGCGGUGGACGAACUGCCCUCAGCUACUUUCAUGUUGCUGACGCACAGACGACUCGCUGAGG", "binding signal": 50}, {"sequence": "GGGAGGACGAUGCGGUGGACGAACUGCCCUCAGCUACUUUCAUGUUGCUGACGCACAGACAGC", "binding signal": 36}, {"sequence": "GGGAGGAACUGCCCUCAGCUACUUUCAUGUUGCUGACGCACAGACGACUCGCUG", "binding signal": 45}, {"sequence": "GGGAGGACGAACUGCCCUCAGCUACUUUCAUGUUGCUGACGCACAGACGACUCGCUG", "binding signal": 58}, {"sequence": "GGGAGGACGAUGCGGUGGACGAACUGCCCUCAGCUACUUUCAUGUUGCUGACGCACAGA", "binding signal": 22}, {"sequence": "GGGAGGACGAUGCGGUGGACGAACUGCCCUCAGCUACUUUCAUGUUGCUGACGCACAGACGACUCGCUG", "binding signal": 50}]}]}
